# Test results published in PubChem BioAssay (NCATS).
# Results filed as inconclusive are left out. Where a call stands in place of a potency, no number is given. Calls of active or inactive are those of the source. Calls follow the shape of the dose curve; as a rule, active = well fitted curve in the direction sought with a large enough effect; inconclusive = small, poorly fitted or top-dose-only effect, or another doubt; inactive = no such curve, though single readings can be large; an effect the other way counts as inactive or inconclusive.
# What was measured:
# [1] = molecular target: Glutathione peroxidase 1 (Homo sapiens) (UniProt P07203); test: Primary qHTS Assay for Inhibitors of Recombinant Selenoprotein Glutathione Peroxidase 1 (GPX1) (AID 1845191); also: nearly all actives have a fitted effect of over 65% in size
# Sequence of Glutathione peroxidase 1 (Homo sapiens) (P07203 whole entry, looked up): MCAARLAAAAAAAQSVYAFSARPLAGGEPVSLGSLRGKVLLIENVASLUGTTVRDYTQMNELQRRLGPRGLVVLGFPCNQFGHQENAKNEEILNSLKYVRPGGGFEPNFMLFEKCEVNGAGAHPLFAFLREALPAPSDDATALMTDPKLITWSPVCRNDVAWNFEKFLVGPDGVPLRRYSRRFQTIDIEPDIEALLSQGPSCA
# In short: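 NADPH consumption tracked by fluorescence at 340/450 nm between t=0 and t=15 min, room temperature. Final mix: 10 nM GPX1, 100 nM glutathione reductase, 1 mM GSH, 0.5 mM NADPH, 0.5 mM cumene hydroperoxide, 0.01% BSA; 30 min compound–enzyme preincubation.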
# [2] = molecular target: Phospholipid hydroperoxide glutathione peroxidase GPX4 (Homo sapiens) (UniProt P36969); test: Primary qHTS Assay for Inhibitors of Recombinant Selenoprotein Glutathione Peroxidase 4 (GPX4) (AID 1845192); also: nearly all actives have a fitted effect of over 65% in size; also: potency is read from the fitted curve at half-maximal effect
# Sequence of Phospholipid hydroperoxide glutathione peroxidase GPX4 (Homo sapiens) (P36969 whole entry, looked up): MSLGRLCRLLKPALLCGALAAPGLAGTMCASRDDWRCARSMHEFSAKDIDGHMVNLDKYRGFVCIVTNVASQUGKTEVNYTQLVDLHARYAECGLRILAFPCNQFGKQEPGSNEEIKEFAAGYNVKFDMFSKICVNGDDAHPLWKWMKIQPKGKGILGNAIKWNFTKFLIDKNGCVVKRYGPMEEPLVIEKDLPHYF
# In short: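 NADPH consumption followed by fluorescence at 340/450 nm, t=0 and after 15 min at room temperature. Reaction started with cumene hydroperoxide (0.5 mM final) after 30 min compound–GPX4 preincubation; final 200 nM GPX4, 100 nM GR, 1 mM GSH, 0.5 mM NADPH.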
# [3] = Quantitative High-Throughput drug screen in 47 multiple myeloma cell lines against the NCATS MIPE library collection: ARP1_JJKsccF8 cell viability assay (AID 1918928; also: nearly all actives have a fitted effect of over 40% in size; also: potency is read from the fitted curve at half-maximal effect)
# In short: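 CellTiter-Glo luminescence after 48 h exposure gives viability, scaled between DMSO-only (100%) and media-only (0%) controls. Library compounds are pinned onto 500 myeloma cells per well, incubated at 37C with 5% CO2.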
# [4] = Quantitative High-Throughput drug screen in 47 multiple myeloma cell lines against the NCATS MIPE library collection: Karpas620_DSMZ cell viability assay (AID 1918959); also: nearly all actives have a fitted effect of over 30% in size; also: potency is read from the fitted curve at half-maximal effect
# In short: (§1)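 Approved and investigational drugs from MIPE 4.0 were added by pin tool to 500 cells per well. After 48 hours at 37C, ATP-based CellTiter-Glo luminescence indicated remaining viability.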
# [5] = Quantitative High-Throughput drug screen in 47 multiple myeloma cell lines against the NCATS MIPE library collection: ARD_JJKsccE7 cell viability assay (AID 1918929; also: potency is read from the fitted curve at half-maximal effect)
# In short: as §1
# [6] = Quantitative High-Throughput drug screen in 47 multiple myeloma cell lines against the NCATS MIPE library collection: Delta47_JCRB cell viability assay (AID 1918925; also: nearly all actives have a fitted effect of over 45% in size; also: potency is read from the fitted curve at half-maximal effect)
# In short: as §1
# [7] = Quantitative High-Throughput drug screen in 47 multiple myeloma cell lines against the NCATS MIPE library collection: AMO1_DSMZ cell viability assay (AID 1918927; also: nearly all actives have a fitted effect of over 30% in size; also: potency is read from the fitted curve at half-maximal effect)
# In short: as §1
# [8] = Quantitative High-Throughput drug screen in 47 multiple myeloma cell lines against the NCATS MIPE library collection: EJM_DSMZ cell viability assay (AID 1918926; also: nearly all actives have a fitted effect of over 30% in size; also: potency is read from the fitted curve at half-maximal effect)
# In short: as §1
# [9] = Quantitative High-Throughput drug screen in 47 multiple myeloma cell lines against the NCATS MIPE library collection: FR4_PLB cell viability assay (AID 1918924; also: nearly all actives have a fitted effect of over 35% in size; also: potency is read from the fitted curve at half-maximal effect)
# In short: as §1
# [10] = molecular target: Luciferin 4-monooxygenase (Photinus pyralis) (UniProt P08659); test: Primary firefly luciferase (FLuc) qHTS assay for identification of artifact compounds. (AID 1845220); also: series mostly up to about 54 µM; nearly all actives have a fitted effect of over 60% in size
# In short: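 FLuc 10 nM; luciferin 10 uM; ATP 10 uM; Tris-acetate pH 7.6, Mg-acetate 10 mM; 15 min RT preincubation; 5 min reaction; luminescence.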
# [11] = Primary fluorescence-based thiol-reactive (MSTI) qHTS assay for identification of artifact compounds. (AID 1845221);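 also: series mostly up to about 54 µM; thiol-reactive compounds lower the probe fluorescence signal; nearly all actives have a fitted effect of over 65% in size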
# In short: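 qHTS titration of compound; 4 uM MSTI, PBS pH 7.4, 2% DMSO; 1 h RT, dark; fluorescence 525/598 nm; normalized to Acetyl-MSTI and MSTI; 4-parameter Hill fit.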
# [12] = test system: Nanoluciferase (engineered Oplophorus gracilirostris luciferase); test: Primary Nanoluciferase (NLuc) qHTS assay for identification of artifact compounds. (AID 1845222);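 also: NLuc secreted into diluted conditioned medium of S16 cells; series mostly up to about 54 µM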
# In short: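 NLuc from S16 cell medium (1:55) plus test compounds, 15 min, room temperature. Luminescence after Nano-Glo (1:100) addition, 5 min.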
# [13] = Primary redox qHTS assay for identification of artifact compounds. (AID 1845223)
# In short: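 Redox-cycling detection via DTT (250 uM final) oxidation coupled to Amplex Red (25 uM)/HRP (250 mU/mL) in HBSS. 15 min preincubation plus 30 min after DTT, room temperature. Ex/Em 525/598 nm; 4-parameter Hill fit against DMSO and 10 uM DA3003.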
structure (smiles),measurement,setting,value
O=[N+]([O-])c1ccc(Nc2ccccc2-c2ccccc2)c2nonc12,Potency,[1],inactive
same,Potency,[2],inactive
same,Potency,[3],inactive
same,Potency,[4],20.9 µM (active)
COc1cc2c(cc1OC)CC(=O)N(CCCN(C)C[C@H]1Cc3cc(OC)c(OC)cc31)CC2,Potency,[1],inactive
same,Potency,[2],inactive
same,Potency,[5],16.6 µM (active)
Cc1nn(Cc2ccccc2Cl)c(C)c1CN(C)CC(O)COc1ccc(Cl)cc1 (configuration not stated),Potency,[1],inactive
same,Potency,[2],inactive
same,Potency,[6],18.7 µM (active)
same,Potency,[7],inactive
OC(c1cc(C(F)(F)F)nc2c(C(F)(F)F)cccc12)C1CCCCN1 (configuration not stated),Potency,[1],inactive
same,Potency,[2],inactive
same,Potency,[6],26.4 µM (active)
same,Potency,[8],18.7 µM (active)
same,Potency,[7],18.7 µM (active)
COc1cc2c(cc1Cc1cccc(Cl)c1F)c(=O)c(C(=O)O)cn2[C@H](CO)C(C)C,Potency,[1],inactive
same,Potency,[2],11.2 µM (active)
same,Potency,[6],20.9 µM (active)
same,Potency,[8],20.9 µM (active)
CC1=C(CC(=O)O)c2cc(F)ccc2C1=Cc1ccc(S(C)=O)cc1 (configuration not stated),Potency,[1],inactive
same,Potency,[2],inactive
same,Potency,[6],3.72 µM (active)
same,Potency,[8],0.59 µM (active)
same,Potency,[7],4.18 µM (active)
same,Potency,[5],11.8 µM (active)
CN(C)CC[C@H](CSc1ccccc1)Nc1ccc(S(=O)(=O)NC(=O)c2ccc(N3CCN(Cc4ccccc4-c4ccc(Cl)cc4)CC3)cc2)cc1[N+](=O)[O-],Potency,[1],inactive
same,Potency,[2],inactive
same,Potency,[8],5.9 µM (active)
same,Potency,[3],13.2 µM (active)
same,Potency,[5],8.33 µM (active)
same,Potency,[4],0.0662 µM (active)
CNC(=O)c1cc(COc2nnc(Nc3ccc(Cl)cc3)c3ccoc23)ccn1,Potency,[1],inactive
same,Potency,[2],inactive
same,Potency,[9],26.4 µM (active)
same,Potency,[7],5.26 µM (active)
CCOC(=O)N1c2ccc(C(F)(F)F)cc2[C@@H](N(Cc2cc(C(F)(F)F)cc(C(F)(F)F)c2)C(=O)OC)C[C@H]1CC,Potency,[1],inactive
same,Potency,[2],inactive
same,Potency,[7],inactive
same,Potency,[3],4.69 µM (active)
same,Potency,[5],inactive
same,Potency,[4],inactive
CCOc1ccccc1N=Nc1c(C)[nH]n(-c2nc(-c3ccccc3)cs2)c1=O,Potency,[1],inactive
same,Potency,[2],inactive
same,Potency,[7],inactive
same,Potency,[3],inactive
Cc1ccc(NC(=O)c2ccc(CN3CCN(C)CC3)cc2)cc1Nc1nc(-c2cccnc2)cs1,Potency,[1],inactive
same,Potency,[2],inactive
same,Potency,[7],18.7 µM (active)
same,Potency,[3],23.5 µM (active)
same,Potency,[5],23.5 µM (active)
CC(C)(F)C[C@H](N[C@@H](c1ccc(-c2ccc(S(C)(=O)=O)cc2)cc1)C(F)(F)F)C(=O)NC1(C#N)CC1,Potency,[1],inactive
same,Potency,[2],inactive
same,Potency,[6],inactive
same,Potency,[8],inactive
same,Potency,[7],inactive
same,Potency,[3],inactive
same,Potency,[5],inactive
same,Potency,[4],inactive
CC[C@]1(O)C[C@H]2CN(CCC3=c4ccccc4=N[C]3[C@@](C(=O)OC)(c3cc4c(cc3OC)N(C)[C@H]3[C@@](O)(C(N)=O)[C@H](O)[C@]5(CC)C=CCN6CC[C@]43[C@@H]65)C2)C1,Potency,[1],inactive
same,Potency,[2],inactive
same,Potency,[9],inactive
same,Potency,[7],0.833 µM (active)
same,Potency,[3],0.0105 µM (active)
same,Potency,[5],0.118 µM (active)
Cc1ccc(C(=O)N(CCCN)[C@@H](c2nc3cc(Cl)ccc3c(=O)n2Cc2ccccc2)C(C)C)cc1,Potency,[1],inactive
same,Potency,[2],inactive
same,Potency,[3],inactive
CCC(=O)NCC[C@@H]1CCc2ccc3c(c21)CCO3,Potency,[1],inactive
same,Potency,[2],inactive
same,Potency,[8],inactive
same,Potency,[7],inactive
same,Potency,[5],inactive
same,Potency,[4],inactive
COc1ccc(CCN(C)CCCOc2ccc(S(=O)(=O)c3[nH]c4ccccc4c3C(C)C)cc2)cc1OC,Potency,[1],inactive
same,Potency,[2],inactive
same,Potency,[6],20.9 µM (active)
same,Potency,[7],inactive
same,Potency,[3],inactive
same,Potency,[5],inactive
same,Potency,[4],inactive
Clc1ccc(COC(Cn2ccnc2)c2ccc(Cl)cc2Cl)c(Cl)c1 (configuration not stated),Potency,[1],inactive
same,Potency,[2],inactive
same,Potency,[8],20.9 µM (active)
same,Potency,[7],23.5 µM (active)
same,Potency,[3],18.7 µM (active)
same,Potency,[5],23.5 µM (active)
same,Potency,[4],20.9 µM (active)
CN1CC(=O)NC1=NC(=O)Nc1cccc(Cl)c1,Potency,[1],inactive
same,Potency,[2],inactive
same,Potency,[9],20.9 µM (active)
same,Potency,[7],inactive
same,Potency,[3],20.9 µM (active)
same,Potency,[4],5.26 µM (active)
Cc1ccc2c(=O)c3cccc(CC(=O)O)c3oc2c1C,Potency,[1],inactive
same,Potency,[2],inactive
same,Potency,[8],6.62 µM (active)
same,Potency,[7],inactive
same,Potency,[5],inactive
same,Potency,[4],inactive
COc1cc2ncn(-c3cc(OCc4ccccc4S(C)(=O)=O)c(C#N)s3)c2cc1OC,Potency,[1],inactive
same,Potency,[2],inactive
same,Potency,[6],inactive
same,Potency,[8],3.72 µM (active)
same,Potency,[7],inactive
same,Potency,[3],inactive
same,Potency,[5],inactive
same,Potency,[4],inactive
CCc1cc(-c2n[nH]c(C)c2-c2ccc3c(c2)OCCO3)c(O)cc1O,Potency,[1],inactive
same,Potency,[2],inactive
same,Potency,[6],7.43 µM (active)
same,Potency,[7],3.72 µM (active)
same,Potency,[3],2.96 µM (active)
same,Potency,[5],1.18 µM (active)
same,Potency,[4],14.8 µM (active)
Cc1cccc(Nc2nc(N[C@@H]3CCCC[C@H]3N)ncc2C(N)=O)c1,Potency,[1],inactive
same,Potency,[2],inactive
same,Potency,[6],0.187 µM (active)
same,Potency,[8],20.9 µM (active)
same,Potency,[7],20.9 µM (active)
same,Potency,[3],16.6 µM (active)
same,Potency,[5],20.9 µM (active)
same,Potency,[4],26.4 µM (active)
CCC(C)SSc1ncc[nH]1 (configuration not stated),Potency,[1],inactive
same,Potency,[2],inactive
same,Potency,[6],10.5 µM (active)
same,Potency,[8],13.2 µM (active)
same,Potency,[7],9.35 µM (active)
same,Potency,[3],9.35 µM (active)
same,Potency,[5],5.26 µM (active)
same,Potency,[4],4.69 µM (active)
COc1c(C)cnc(Cn2cnc3c(Cl)nc(N)nc32)c1C,Potency,[1],inactive
same,Potency,[2],inactive
same,Potency,[7],0.0833 µM (active)
same,Potency,[3],0.118 µM (active)
same,Potency,[5],0.0418 µM (active)
same,Potency,[4],0.209 µM (active)
CC(C)[C@H](O)C(=O)N[C@@H](C)C(=O)N[C@@H]1C(=O)N(C)CCc2ccccc21,Potency,[1],inactive
same,Potency,[2],inactive
same,Potency,[7],inactive
same,Potency,[3],inactive
same,Potency,[5],inactive
same,Potency,[4],inactive
O=C1CN2Cc3c(ccc(Cl)c3Cl)N=C2N1,Potency,[1],inactive
same,Potency,[2],inactive
same,Potency,[6],29.6 µM (active)
same,Potency,[8],inactive
same,Potency,[7],inactive
same,Potency,[5],inactive
same,Potency,[4],inactive
Nc1ncnc2c1ncn2[C@@H]1O[C@H](CO)[C@@H](O)[C@@H]1O,Potency,[1],inactive
same,Potency,[2],inactive
same,Potency,[8],inactive
same,Potency,[7],1.87 µM (active)
same,Potency,[3],23.5 µM (active)
same,Potency,[5],2.64 µM (active)
same,Potency,[4],5.26 µM (active)
CCCCCCCCCCCCCC(=O)N[C@H](CO)[C@H](O)c1ccc([N+](=O)[O-])cc1,Potency,[1],inactive
same,Potency,[2],inactive
same,Potency,[7],10.5 µM (active)
same,Potency,[5],20.9 µM (active)
same,Potency,[4],16.6 µM (active)
CCOC(=O)c1c(CSc2ccccc2)n(C)c2cc(Br)c(O)c(CN(C)C)c12,Potency,[1],inactive
same,Potency,[7],26.4 µM (active)
O=C(O)Cc1cccc(OCCCN(Cc2cccc(C(F)(F)F)c2Cl)CC(c2ccccc2)c2ccccc2)c1,Potency,[1],inactive
same,Potency,[7],inactive
same,Potency,[5],inactive
same,Potency,[4],inactive
C[C@H](CCC(=O)O)[C@H]1CC[C@H]2[C@H]3[C@@H](CC[C@]12C)[C@@]1(C)CC[C@@H](O)C[C@H]1C[C@@H]3O,Potency,[1],inactive
same,Potency,[8],inactive
same,Potency,[3],1.48 µM (active)
COc1ccc2nc3cc(Cl)ccc3c(Nc3cc(CN4CCCC4)c(O)c(CN4CCCC4)c3)c2n1,Potency,[1],inactive
same,Potency,[9],23.5 µM (active)
same,Potency,[6],16.6 µM (active)
same,Potency,[3],29.6 µM (active)
CN(C)c1nc(Cc2ccc(NC(=O)c3ccc(C(F)(F)F)cc3)cc2)nc(N(C)C)c1CC(=O)O,Potency,[2],inactive
same,Potency,[10],inactive
same,Potency,[11],inactive
same,Potency,[12],inactive
same,Potency,[6],inactive
same,Potency,[8],inactive
same,Potency,[7],inactive
same,Potency,[3],inactive
same,Potency,[5],inactive
same,Potency,[4],inactive
Cc1cc(NC(=O)Nc2ccc(N(C)C)cc2)c2cc(F)cc(F)c2n1,Potency,[1],inactive
same,Potency,[8],inactive
same,Potency,[7],inactive
same,Potency,[4],inactive
CNC(=O)c1c(-c2ccc(F)cc2)oc2cc(N(CCO)S(C)(=O)=O)c(C3CC3)cc12,Potency,[1],inactive
same,Potency,[11],inactive
same,Potency,[12],inactive
same,outcome,[13],inactive
Cc1cc(OCCCS(C)(=O)=O)cc(C)c1-c1cccc(COc2ccc3c(c2)OC[C@H]3CC(=O)O)c1,Potency,[1],inactive
same,Potency,[8],inactive
same,Potency,[5],inactive
same,Potency,[4],5.9 µM (active)
